From PubChem BioAssay (Tox21)
Where “and” joins values, the source holds several entries; their conditions need not be identical. Equal entries are not always repeated. Records with an inconclusive call do not appear. Some structures have more than one record in an assay (separate samples or runs), and their calls can disagree. Calls of active or inactive are those of the source. Unless noted, calls come from the whole dose curve; as a rule, active = well fitted curve in the direction sought with a large enough effect in the repeat runs; inconclusive = weak or mixed curves; inactive = no such curve, though single readings can be large; an effect the other way counts as inactive or inconclusive.

Experiments:
[1] = target: Estrogen receptor beta (Homo sapiens) (UniProt Q92731); experiment: qHTS assay to identify small molecule agonists of the estrogen receptor beta (ER-beta) signaling pathway (AID 1259377; active = well fitted activation curve with a large enough effect in the signal ratio in the repeat runs, not every such curve was filed as active; the % refers to the signal ratio)
Procedure, shortened: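 Reporter cells (HEK293T, ER-beta-UAS-bla) receive compounds or DMSO after a 6 hr pre-incubation. They then incubate 16 hr at 37C/5% CO2, and fluorescence from LiveBLAzer B/G substrate is measured after 2 hours at room temperature.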

[2] = target: Estrogen receptor beta (Homo sapiens) (UniProt Q92731); experiment: qHTS assay to identify small molecule antagonists of the estrogen receptor beta (ER-beta) signaling pathway (AID 1259378; active = well fitted inhibition curve with a large enough effect in the signal ratio in the repeat runs, not every such curve was filed as active; the % refers to the signal ratio)
Procedure, shortened: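 ER-beta-UAS-bla HEK293T cells in 2% charcoal-stripped FBS medium treated with compound plus 1nM final 17-beta-estradiol for 16 hr at 37C. Beta-lactamase reporter read by FRET substrate fluorescence after 2 hours at room temperature.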

[3] = qHTS assay to identify small molecule agonists of the androgen receptor (AR) signaling pathway in the presence of an antagonist - cell viability counter screen (AID 1259379); note: nearly all actives have a fitted effect of over 25% in size; note: potency is the fitted concentration of half-maximal effect
Procedure, shortened: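 Cells: MDA-kb2 (MMTV-luc, AR and GR elements), 3,000/well, 5 hr settle. Added: nilutamide 3.0uM final, then compounds (15 conc.). Incubation: 16 hr, 37C, no CO2. Read-out: CellTiter-Fluor, 1 hr, fluorescence.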

[4] = qHTS assay to identify small molecule agonists of the estrogen receptor beta (ER-beta) signaling pathway - cell viability counter screen (AID 1259380); note: nearly all actives have a fitted effect of over 30% in size
Procedure, shortened: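 HEK293T ER-beta-UAS-bla; 2% CS-FBS; 6 hr pre-plate, 16 hr cpd at 37C/5% CO2; LiveBLAzer read first, then CellTiter-Glo 30 min RT, luminescence.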

[5] = qHTS assay to identify small molecule antagonists of the estrogen receptor beta (ER-beta) signaling pathway - cell viability counter screen (AID 1259382); note: series mostly up to about 92 µM; nearly all actives have a fitted effect of over 55% in size
Procedure, shortened: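 Cells: ER-beta-UAS-bla HEK293T, 2,000/well, 2% CS-FBS, 6 hr settle. Cpd + E2 (1nM final), 16 hr, 37C/5% CO2. Bla FRET substrate 2 hr RT, then CellTiter-Glo 30 min RT, luminescence.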

[6] = target: Estrogen receptor (Homo sapiens) (UniProt P03372); experiment: qHTS assay to identify small molecule agonists of the estrogen receptor alpha (ER-alpha) signaling pathway in the presence of an antagonist (AID 1259383; calls by dose curve; note: top concentration of the series differs between compounds; nearly all actives have a fitted effect of over 15% in size)
Procedure, shortened: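 VM7Luc4E2, endog. ER-alpha + 4×ERE-luc; charcoal-stripped FBS, phenol red-free, 5 d; 24hr plating; +10.0nM ICI-182,780 (final); cpds 15 conc, 22hr, 37C/5% CO2; ONE-Glo luminescence.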

[7] = qHTS assay to identify small molecule agonists or antagonists of the thyroid stimulating hormone receptor (TSHR) signaling pathway - wild type cell line counter screen (AID 1259384; calls by dose curve)
Procedure, shortened: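 Wild-type Hek293 cells, 800/well, 18 h at 37C, then compound with Ro20-1724 for 30 min RT. cAMP by HTRF (cAMP-d2/anti-cAMP cryptate), 1 h RT, fluorescence read. 15 concentrations, triplicates.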

[8] = target: Thyrotropin receptor (Homo sapiens) (UniProt P16473); experiment: qHTS assay to identify small molecule antagonists of the thyroid stimulating hormone receptor (TSHR) signaling pathway (AID 1259385; calls by dose curve; note: nearly all actives have a fitted effect of over 20% in size)
Procedure, shortened: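 TSHR-HEK293 cells (800/well) plated 18 h, then compounds with Ro20-1724 and TSH at 1.5 ng/mL final, 30 min at room temperature. cAMP quantified by HTRF (cAMP-d2/anti-cAMP-cryptate, 1 h); 15 concentrations in triplicate.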

[9] = qHTS assay to identify small molecule agonists of the estrogen receptor alpha (ER-alpha) signaling pathway in the presence of an antagonist - cell viability counter screen (AID 1259386);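 note: cells exposed to compounds for 22 h at 37 °C before the viability read; nearly all actives have a fitted effect of over 30% in size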; note: potency is the fitted concentration of half-maximal effect
Procedure, shortened: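 VM7Luc4E2, stripped-serum pre-culture 5 d; 24hr plating; +ICI-182,780 10.0nM final; cpds 15 conc, 22hr, 37C/5% CO2; CellTiter-Fluor added at 21hr, fluorescence 1hr later.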

[10] = target: Progesterone receptor (Homo sapiens) (UniProt P06401); experiment: qHTS assay to identify small molecule agonists of the progesterone receptor (PR) signaling pathway (AID 1346784; calls by dose curve; note: nearly all actives have a fitted effect of over 30% in size)
Procedure, shortened: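 Reporter assay, GripTite PR-UAS-bla HEK 293T cells: 16 hr exposure to DMSO-dissolved compounds at 37C, 5% CO2, in steroid-depleted (2% charcoal-stripped FBS) medium; beta-lactamase measured by FRET fluorescence.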

[11] = target: Progesterone receptor (Homo sapiens) (UniProt P06401); experiment: qHTS assay to identify small molecule antagonists of the progesterone receptor (PR) signaling pathway (AID 1346795; active = well fitted inhibition curve with a large enough effect in the signal ratio in the repeat runs, not every such curve was filed as active; the % refers to the signal ratio; note: potency is the fitted concentration of half-maximal effect)
Procedure, shortened: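 Stimulus R5020 at 1 nM final; cells HEK293T PR-UAS-bla; medium with 2% charcoal-stripped FBS; compound exposure 16 hr at 37C, 5% CO2; detection by FRET beta-lactamase substrate, 2 hr, room temperature.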

[12] = qHTS assay to identify small molecule antagonists of the progesterone receptor (PR) signaling pathway - cell viability counter screen (AID 1346798); note: series mostly up to about 92 µM; nearly all actives have a fitted effect of over 50% in size
Procedure, shortened: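 In the same plates used for the beta-lactamase readout, cell viability of compound- and R5020-treated PR-UAS-bla HEK293T cells (16 hr, 37C) was assessed by CellTiter-Glo luminescence.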

[13] = qHTS assay to identify small molecule antagonists of the TGF-beta/Smad signaling pathway - cell viability counter screen (AID 1346824); note: nearly all actives have a fitted effect of over 50% in size
Procedure, shortened: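 SBE-bla HEK 293T cells, incubated overnight, then compound plus 0.25 ng/mL TGF-beta1 (stock added) for 5 hr at 37 C. Viability was read in the same wells by CellTiter-Glo luminescence after 30 min at room temperature.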

[14] = qHTS assay to identify small molecule agonists of the TGF-beta/Smad signaling pathway (AID 1346859; active = well fitted activation curve with a large enough effect in the signal ratio in the repeat runs, not every such curve was filed as active; the % refers to the signal ratio; note: series mostly up to about 77 µM)
Procedure, shortened: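 Screening used HEK 293T SBE-bla cells at 4,000/well. Test agents: 5 hr, 37 C. Detection: FRET substrate, 2 hr RT, then excitation 405 nm with emissions at 460 and 530 nm.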

[15] = target: Thyrotropin-releasing hormone receptor (Homo sapiens) (UniProt P34981); experiment: qHTS assay to identify small molecule antagonists of the thyrotropin-releasing hormone receptor (TRHR) signaling pathway (AID 1346877; active = well fitted inhibition curve with a large enough effect in the repeat runs, not every such curve was filed as active; note: series mostly up to about 51 µM)
Procedure, shortened: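 Intracellular calcium fluorescence, read kinetically every second over 3 min, reports TRH-evoked signalling in HEK293 cells carrying TRHR. Test compounds were added 5 min ahead of a 1 nM TRH challenge.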

[16] = Human pregnane X receptor (PXR) small molecule agonists, qHTS cell viability counter screen (AID 1346977); note: nearly all actives have a fitted effect of over 50% in size; note: potency is the fitted concentration of half-maximal effect
Procedure, shortened: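 In each well, the PXR reporter HepG2 line was checked for viability: CellTiter-Fluor reagent added 23hr post-dosing, fluorescence read after 1hr incubation at 37C.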

[17] = qHTS assay to identify small molecule agonists of the progesterone receptor (PR) signaling pathway - cell viability counter screen (AID 1346799; calls by dose curve; note: nearly all actives have a fitted effect of over 45% in size)
Procedure, shortened: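 Multiplexed viability read: CellTiter-Glo luminescence, 30 min RT, following LiveBLAzer FRET measurement on PR-UAS-bla HEK293T cells exposed to compounds 16 hr.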

[18] = target: Thyrotropin-releasing hormone receptor (Homo sapiens) (UniProt P34981); experiment: qHTS assay to identify small molecule agonists of the thyrotropin-releasing hormone receptor (TRHR) signaling pathway (AID 1346891; calls by dose curve; note: series mostly up to about 58 µM)
Procedure, shortened: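 Readout was intracellular calcium fluorescence in TRHR-Hek293 cells. Cells were incubated 18 h, dye-loaded 2 h at 37 °C, and treated with compound in agonist mode.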

[19] = qHTS assay to identify small molecule agonists of the TGF-beta/Smad signaling pathway - cell viability counter screen (AID 1346829); note: top concentration of the series differs between compounds; nearly all actives have a fitted effect of over 45% in size
Procedure, shortened: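 Same-well cytotoxicity: CellTiter-Glo added after the 2 hr room-temperature beta-lactamase substrate step, luminescence measured 30 min later; cells had 5 hr of compound at 37 C.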

[20] = target: Androgen receptor (Homo sapiens) (UniProt P10275); experiment: qHTS assay to identify small molecule agonists of the androgen receptor (AR) signaling pathway in the presence of an antagonist (AID 1259381; calls by dose curve; note: nearly all actives have a fitted effect of over 15% in size)
Procedure, shortened: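 MDA-kb2 cells, 3,000/well, rested 5hr at 37C/0% CO2 → nilutamide 3.0uM final or buffer → compounds, 15 conc. → 16hr at 37C → ONE-Glo, 30min RT → luminescence.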

Measured: Potency

Chain of Estrogen receptor (Homo sapiens) (P03372 whole entry, looked up): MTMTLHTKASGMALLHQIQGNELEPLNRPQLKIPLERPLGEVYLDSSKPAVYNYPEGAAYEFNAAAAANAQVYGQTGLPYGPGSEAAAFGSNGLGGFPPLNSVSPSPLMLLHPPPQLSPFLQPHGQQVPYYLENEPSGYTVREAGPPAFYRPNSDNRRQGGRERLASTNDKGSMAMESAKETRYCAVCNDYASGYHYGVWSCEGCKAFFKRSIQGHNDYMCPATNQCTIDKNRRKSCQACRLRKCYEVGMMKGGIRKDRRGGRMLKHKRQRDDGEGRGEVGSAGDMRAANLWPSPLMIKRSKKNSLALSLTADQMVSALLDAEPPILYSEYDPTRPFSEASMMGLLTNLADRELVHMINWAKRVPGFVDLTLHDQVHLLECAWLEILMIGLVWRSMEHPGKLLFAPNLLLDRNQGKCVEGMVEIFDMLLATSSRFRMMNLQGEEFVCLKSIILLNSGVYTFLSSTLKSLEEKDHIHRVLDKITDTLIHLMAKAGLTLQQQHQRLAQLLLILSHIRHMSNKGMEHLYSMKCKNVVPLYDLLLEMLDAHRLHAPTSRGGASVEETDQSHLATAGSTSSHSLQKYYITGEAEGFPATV
Chain of Androgen receptor (Homo sapiens) (P10275 whole entry, looked up): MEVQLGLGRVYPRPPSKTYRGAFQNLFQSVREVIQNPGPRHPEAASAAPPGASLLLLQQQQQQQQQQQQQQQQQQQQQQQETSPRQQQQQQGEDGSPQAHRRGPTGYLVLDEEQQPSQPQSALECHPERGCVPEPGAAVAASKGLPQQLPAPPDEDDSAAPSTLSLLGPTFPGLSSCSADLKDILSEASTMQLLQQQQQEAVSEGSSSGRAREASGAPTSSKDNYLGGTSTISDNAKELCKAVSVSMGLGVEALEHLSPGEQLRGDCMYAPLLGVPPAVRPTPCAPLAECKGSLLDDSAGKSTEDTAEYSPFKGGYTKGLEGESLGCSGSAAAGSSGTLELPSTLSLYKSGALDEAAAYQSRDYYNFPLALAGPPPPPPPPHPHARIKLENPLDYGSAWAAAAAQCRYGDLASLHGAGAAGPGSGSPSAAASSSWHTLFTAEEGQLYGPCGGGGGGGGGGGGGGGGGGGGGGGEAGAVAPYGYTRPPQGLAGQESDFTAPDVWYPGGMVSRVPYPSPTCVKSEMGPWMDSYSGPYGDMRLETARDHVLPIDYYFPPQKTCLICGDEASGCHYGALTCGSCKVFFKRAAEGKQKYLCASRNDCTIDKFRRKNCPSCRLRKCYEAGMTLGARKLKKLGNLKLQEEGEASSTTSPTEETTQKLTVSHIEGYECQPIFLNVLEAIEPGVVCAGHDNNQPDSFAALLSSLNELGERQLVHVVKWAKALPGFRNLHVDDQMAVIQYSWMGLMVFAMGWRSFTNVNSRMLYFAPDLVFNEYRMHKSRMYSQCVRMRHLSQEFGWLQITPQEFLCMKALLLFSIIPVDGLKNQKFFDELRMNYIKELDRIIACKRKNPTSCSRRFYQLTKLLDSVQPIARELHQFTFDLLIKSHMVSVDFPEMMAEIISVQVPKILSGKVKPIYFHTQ
Chain of Thyrotropin receptor (Homo sapiens) (P16473 whole entry, looked up): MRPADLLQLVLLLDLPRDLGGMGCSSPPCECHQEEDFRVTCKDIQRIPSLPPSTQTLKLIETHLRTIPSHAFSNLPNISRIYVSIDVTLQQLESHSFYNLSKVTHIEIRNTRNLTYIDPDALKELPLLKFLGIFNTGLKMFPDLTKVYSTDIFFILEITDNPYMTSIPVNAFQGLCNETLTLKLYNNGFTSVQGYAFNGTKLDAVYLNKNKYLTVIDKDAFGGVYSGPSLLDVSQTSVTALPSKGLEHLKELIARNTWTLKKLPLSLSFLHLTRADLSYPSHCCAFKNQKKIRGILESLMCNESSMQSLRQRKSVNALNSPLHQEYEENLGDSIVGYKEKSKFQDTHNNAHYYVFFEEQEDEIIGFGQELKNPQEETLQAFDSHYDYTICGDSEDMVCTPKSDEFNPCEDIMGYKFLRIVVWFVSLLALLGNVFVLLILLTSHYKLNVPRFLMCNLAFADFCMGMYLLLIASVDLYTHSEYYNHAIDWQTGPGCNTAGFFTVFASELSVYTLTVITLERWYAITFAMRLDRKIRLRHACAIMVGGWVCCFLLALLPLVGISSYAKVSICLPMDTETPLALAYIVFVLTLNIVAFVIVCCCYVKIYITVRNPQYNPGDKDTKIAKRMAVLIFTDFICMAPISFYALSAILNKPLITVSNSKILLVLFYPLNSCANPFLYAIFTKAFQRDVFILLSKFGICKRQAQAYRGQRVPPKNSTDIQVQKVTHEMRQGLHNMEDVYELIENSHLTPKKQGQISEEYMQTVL
Chain of Thyrotropin-releasing hormone receptor (Homo sapiens) (P34981 whole entry, looked up): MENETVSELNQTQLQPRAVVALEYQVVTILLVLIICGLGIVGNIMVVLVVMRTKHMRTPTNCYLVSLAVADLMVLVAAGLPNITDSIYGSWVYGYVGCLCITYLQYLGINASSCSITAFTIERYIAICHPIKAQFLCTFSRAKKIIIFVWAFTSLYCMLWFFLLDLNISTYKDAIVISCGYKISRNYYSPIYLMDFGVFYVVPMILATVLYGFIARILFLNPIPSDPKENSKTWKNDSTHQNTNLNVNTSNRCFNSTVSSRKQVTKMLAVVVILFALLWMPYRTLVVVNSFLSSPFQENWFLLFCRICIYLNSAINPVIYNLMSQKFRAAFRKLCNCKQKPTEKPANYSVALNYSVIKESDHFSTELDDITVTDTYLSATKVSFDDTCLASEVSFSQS
Chain of Estrogen receptor beta (Homo sapiens) (Q92731 whole entry, looked up): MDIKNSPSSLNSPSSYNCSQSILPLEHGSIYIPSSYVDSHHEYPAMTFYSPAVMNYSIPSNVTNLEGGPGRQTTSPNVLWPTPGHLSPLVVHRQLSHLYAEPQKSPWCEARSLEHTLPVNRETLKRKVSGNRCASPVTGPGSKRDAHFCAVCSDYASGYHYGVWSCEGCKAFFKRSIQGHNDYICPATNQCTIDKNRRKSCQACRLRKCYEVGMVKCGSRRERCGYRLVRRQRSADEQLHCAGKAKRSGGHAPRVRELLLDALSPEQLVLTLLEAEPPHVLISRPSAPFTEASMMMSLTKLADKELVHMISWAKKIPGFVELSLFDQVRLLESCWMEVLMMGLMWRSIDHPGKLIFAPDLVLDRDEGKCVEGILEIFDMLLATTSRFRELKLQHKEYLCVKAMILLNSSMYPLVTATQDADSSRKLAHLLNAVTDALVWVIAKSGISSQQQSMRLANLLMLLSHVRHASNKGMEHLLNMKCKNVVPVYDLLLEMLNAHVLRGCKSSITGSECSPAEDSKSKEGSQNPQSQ
Chain of Progesterone receptor (Homo sapiens) (P06401 whole entry, looked up): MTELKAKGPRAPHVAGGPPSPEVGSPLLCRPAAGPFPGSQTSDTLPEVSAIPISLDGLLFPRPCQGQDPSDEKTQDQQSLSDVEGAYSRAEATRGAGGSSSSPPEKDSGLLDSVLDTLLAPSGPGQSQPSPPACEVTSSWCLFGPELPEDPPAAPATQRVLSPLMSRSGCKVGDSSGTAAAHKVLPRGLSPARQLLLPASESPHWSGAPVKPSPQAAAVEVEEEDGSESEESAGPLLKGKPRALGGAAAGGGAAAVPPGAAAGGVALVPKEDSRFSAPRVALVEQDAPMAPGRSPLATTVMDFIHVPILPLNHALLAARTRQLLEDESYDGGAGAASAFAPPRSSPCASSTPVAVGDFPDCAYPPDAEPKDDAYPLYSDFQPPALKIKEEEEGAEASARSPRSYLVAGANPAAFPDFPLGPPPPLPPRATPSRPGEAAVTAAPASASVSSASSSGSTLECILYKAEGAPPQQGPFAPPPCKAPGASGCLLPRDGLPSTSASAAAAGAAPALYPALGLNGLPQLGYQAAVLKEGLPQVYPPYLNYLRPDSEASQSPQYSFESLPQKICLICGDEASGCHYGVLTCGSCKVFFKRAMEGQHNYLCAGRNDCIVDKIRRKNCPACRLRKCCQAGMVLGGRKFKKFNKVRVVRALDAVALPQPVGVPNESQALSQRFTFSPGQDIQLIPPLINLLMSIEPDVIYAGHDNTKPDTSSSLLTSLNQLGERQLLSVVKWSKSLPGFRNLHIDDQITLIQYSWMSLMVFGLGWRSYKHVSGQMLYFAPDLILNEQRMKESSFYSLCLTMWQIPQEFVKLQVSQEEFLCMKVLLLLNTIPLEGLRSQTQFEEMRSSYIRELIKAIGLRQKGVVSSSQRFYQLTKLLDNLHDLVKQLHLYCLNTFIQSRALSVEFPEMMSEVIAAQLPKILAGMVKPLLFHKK

CC1=NN(c2ccccc2)C(=O)C1
inactive: [1] | [2] | [3] | [4] | [5] | [6] | [7] | [8] | [9] | [10] | [11] | [12] | [13] | [14] | [15] | [16]

NC(=O)NO
inactive: [1] | [2] | [3] | [4] | [7] | [8] | [9] | [10] | [11] | [12] | [17] | [13] | [14] | [15] | [18] | [16]

CCCCOCCOCCSC#N
inactive: [1] | [2] | [3] | [4] | [5] | [7] | [8] | [9] | [12] | [13] | [19] | [14] | [15] | [18] | [16]

Cc1cnc(NC(=O)C2=C(O)c3ccccc3S(=O)(=O)N2C)s1
43.4 µM (active) and inactive: [9]
inactive: [1] | [2] | [3] | [4] | [5] | [6] | [10] | [11] | [12] | [17] | [14] | [15] | [18] | [16]

CN/C(=C\[N+](=O)[O-])NCCSCc1ccc(CN(C)C)o1
inactive: [1] | [2] | [3] | [4] | [5] | [6] | [7] | [8] | [9] | [10] | [11] | [12] | [17] | [13] | [19] | [14] | [15] | [16]

O=c1cc[nH]c(=O)[nH]1
inactive: [1] | [2] | [3] | [4] | [5] | [7] | [8] | [9] | [10] | [11] | [12] | [17] | [13] | [14] | [15] | [18] | [16]

N[C@@H](Cc1c[nH]c2ccccc12)C(=O)O
inactive: [1] | [2] | [3] | [4] | [7] | [8] | [9] | [10] | [11] | [12] | [17] | [13] | [19] | [14] | [15] | [16]

COC1=CC(=O)C[C@@H](C)[C@]12Oc1c(Cl)c(OC)cc(OC)c1C2=O
active: [11] 27.1 µM and 30.6 µM
inactive: [1] | [2] | [3] | [4] | [5] | [6] | [7] | [8] | [9] | [10] | [12] | [17] | [13] | [19] | [14] | [15] | [16]

COc1ccc(C(=O)c2ccccc2)c(O)c1
inactive: [1] | [2] | [3] | [4] | [20] | [6] | [7] | [8] | [9] | [10] | [12] | [17] | [13] | [19] | [14] | [15] | [16]
active: [11] 30.1 µM

OCCCc1ccccc1
inactive: [1] | [2] | [3] | [4] | [6] | [7] | [8] | [9] | [10] | [11] | [12] | [13] | [14] | [15] | [16]

Cc1cccc(C)c1O
inactive: [1] | [2] | [3] | [4] | [20] | [5] | [6] | [9] | [10] | [11] | [12] | [17] | [13] | [19] | [14] | [15] | [18] | [16]

CO[C@H]1C=CO[C@@]2(C)Oc3c(C)c(O)c4c(O)c(c(/C=N/N5CCN(C)CC5)c(O)c4c3C2=O)NC(=O)/C(C)=C\C=C[C@H](C)[C@H](O)[C@@H](C)[C@@H](O)[C@@H](C)[C@H](OC(C)=O)[C@@H]1C
inactive: [1] | [2] | [4] | [5] | [7] | [8] | [10] | [11] | [12] | [13] | [19] | [14] | [15] | [18]
active: [3] 24.5 µM and 27.6 µM and 15 µM | [9] 27.4 µM and 31 µM and 23.7 µM | [16] 35.5 µM and 19.6 µM and 23.7 µM

CC(C)Cc1ccc(C(C)C(=O)O)cc1 (configuration not stated)
inactive: [1] | [2] | [3] | [4] | [6] | [7] | [8] | [9] | [10] | [11] | [12] | [17] | [14] | [15] | [18] | [16]

COC(=O)C1CCC(C(=O)OC)CC1 (configuration not stated)
inactive: [1] | [2] | [3] | [4] | [5] | [6] | [7] | [8] | [9] | [10] | [11] | [12] | [13] | [19] | [14] | [15] | [16]
